The values that follow come from PubChem BioAssay (NCI).

Among the test systems are NCI-H23 lung; NCI-H226 lung; NCI-H322M lung; HOP-62 NSCLC; NCI-H460 lung; NCI-H522 lung; A549/ATCC NSCLC; 786-0 renal; COLO 205 colon; DU-145 prostate; K-562 leukemia; MALME-3M melanoma; MDA-MB-231 breast; RXF 393 renal; SF-268 CNS; SF-295 CNS; SF-539 CNS; UACC-257 melanoma; M14 melanoma; HOP-92 NSCLC.
What all share (assay): NCI-60 one-dose screen, 48 h (100 = growth as untreated, 0 = no growth, -100 = all killed)
What all share (conditions): 10 µM unless noted

About 83,000 compounds went through this panel and 20% of them were active in at least one assay; those are over-represented in the sample as a whole.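 Values shown are percent growth following 48 h exposure of cells in 96-well plates to a single concentration of compound; below 10 was considered active.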 Unmarked numbers belong to inactive results. Activity calls are given as the source filed them.

For the compound `C#Cc1ccc(NC(=O)Cc2ccc(/C=C/C(=O)c3nccn3C)cc2)cc1`, the growth is 40.4% in the experiment with NCI-H23 lung; 90.6% with NCI-H226 lung; 57.6% with NCI-H322M lung; 48.3% with HOP-62 NSCLC; 22.6% in the experiment with NCI-H460 lung; 68.1% in the experiment with NCI-H522 lung. The growth in the experiment with A549/ATCC NSCLC is 74.6%; in the experiment on 786-0 renal, 30%; in the experiment on COLO 205 colon, 66%; in the experiment on DU-145 prostate, 12.6%; in the experiment on K-562 leukemia, 18.2%; in the experiment on MALME-3M melanoma it was 95.7%. Further, the growth with MDA-MB-231 breast is 54.4%; in the experiment with RXF 393 renal, 21.8%; with SF-268 CNS, 38%; with SF-295 CNS, 77%; in the experiment with SF-539 CNS, 26.3%; in the experiment with UACC-257 melanoma it was 103%. In addition, the growth with M14 melanoma was 98.6%.
On to `O=C(CN1C(=O)c2ccccc2S1(=O)=O)Nc1nc(-c2cc3ccccc3oc2=O)cs1`, for which the growth with NCI-H23 lung is 110%; in the experiment with NCI-H226 lung it was 94.4%; in the experiment with NCI-H322M lung, 97.3%; in the experiment with HOP-62 NSCLC it was 105%; in the experiment on NCI-H460 lung, 105%; with NCI-H522 lung, 92.2%. Besides, the growth was 104% with A549/ATCC NSCLC; 91.8% in the experiment with 786-0 renal; 117% with COLO 205 colon; 108% in the experiment with DU-145 prostate; 100% in the experiment on K-562 leukemia; 101% in the experiment on MALME-3M melanoma. In addition, the growth was 114% in the experiment on MDA-MB-231 breast; 105% with RXF 393 renal; 95.7% with SF-268 CNS; 102% with SF-295 CNS; 95.8% with SF-539 CNS; 99.8% in the experiment with UACC-257 melanoma. Moreover, in the experiment with M14 melanoma, the growth is 106%.
On to `Cc1cc(C)n(C(=O)CSc2nc3sc4c(c3c(=O)n2-c2ccccc2)CCCCC4)n1`, for which the growth in the experiment with NCI-H23 lung was 91.6%; in the experiment on NCI-H226 lung, 98.1%; in the experiment on NCI-H322M lung it was 99.1%; in the experiment on HOP-62 NSCLC, 96.3%; with NCI-H460 lung it was 103%; in the experiment with HOP-92 NSCLC it was 95.1%. For the same compound, the growth in the experiment with NCI-H522 lung was 85.8%; with A549/ATCC NSCLC, 97.6%; in the experiment on 786-0 renal it was 108%; in the experiment with DU-145 prostate, 106%; with K-562 leukemia, 97.1%; in the experiment on MALME-3M melanoma, 107%. Besides, the growth in the experiment with MDA-MB-231 breast is 108%; in the experiment on RXF 393 renal, 99.9%; with SF-268 CNS it was 104%; in the experiment on SF-295 CNS, 101%; in the experiment on SF-539 CNS, 105%; in the experiment with UACC-257 melanoma it was 96.7%. Also, the growth in the experiment on M14 melanoma was 113%.
Take `Oc1ccc(C(c2ccc(O)cc2)c2ccc(Cl)cn2)cc1`: the growth was -4.57% (active) in the experiment on NCI-H23 lung; -31% (active) in the experiment on NCI-H226 lung; -18.9% (active) with NCI-H322M lung; 61.9% in the experiment on HOP-62 NSCLC; 103% with NCI-H460 lung; 57.6% in the experiment on NCI-H522 lung. In addition, the growth is 52.1% with A549/ATCC NSCLC; 86.8% with 786-0 renal; 4.91% (active) with COLO 205 colon; 56.7% in the experiment with DU-145 prostate; 71.8% in the experiment on K-562 leukemia; 107% in the experiment on MALME-3M melanoma. The growth with MDA-MB-231 breast is 77.1%; in the experiment on RXF 393 renal it was -57% (active); in the experiment on SF-268 CNS, 92.4%; with SF-295 CNS, 30.9%; in the experiment with SF-539 CNS it was 83.4%; with UACC-257 melanoma, 95.5%. Further, in the experiment on M14 melanoma, the growth was 85.5%.
In the case of `COc1ccc(-c2ccc(-c3ccc(C(=N)N)o3)o2)cc1`, the growth was 35.6% in the experiment on NCI-H23 lung; 78.2% in the experiment with NCI-H226 lung; 56.1% in the experiment with NCI-H322M lung; 46.4% with HOP-62 NSCLC; 0.541% (active) with NCI-H460 lung; 1.71% (active) in the experiment on NCI-H522 lung. Further, the growth with A549/ATCC NSCLC was 1.8% (active); with 786-0 renal, 21.9%; in the experiment with COLO 205 colon, -45.8% (active); in the experiment on DU-145 prostate, 6.23% (active); in the experiment on K-562 leukemia it was -9.69% (active); in the experiment on MALME-3M melanoma, 57.1%. Further, the growth in the experiment on MDA-MB-231 breast was 8.3% (active); with RXF 393 renal it was 25.1%; in the experiment on SF-268 CNS it was 39.8%; in the experiment with SF-295 CNS it was 35.6%; in the experiment with SF-539 CNS, 23%; in the experiment with UACC-257 melanoma it was 37.9%. For the same compound, the growth with M14 melanoma is 35.1%.
For the compound `CC1(C)CC(=O)C2=C(C1)OC(C(=O)c1ccccc1)C2c1cccc(Oc2ccccc2)c1` (configuration not stated), the growth in the experiment with NCI-H23 lung is 48.5%; in the experiment with NCI-H226 lung, 53.3%; in the experiment with NCI-H322M lung, 75.1%; in the experiment on HOP-62 NSCLC, 66.7%; with NCI-H460 lung it was 51.4%; in the experiment on NCI-H522 lung it was 38.2%. In addition, the growth with A549/ATCC NSCLC is 29.9%; in the experiment with 786-0 renal, 53.1%; with COLO 205 colon, 38.3%; in the experiment with DU-145 prostate, 68.1%; with K-562 leukemia, 31.7%; in the experiment on MALME-3M melanoma, 59.5%. Also, the growth in the experiment on MDA-MB-231 breast was 50.4%; with RXF 393 renal, 42.8%; with SF-268 CNS, 44.6%; in the experiment on SF-295 CNS, 32.6%; in the experiment with SF-539 CNS it was 63.9%; in the experiment on UACC-257 melanoma, 45.5%. Also, the growth in the experiment on M14 melanoma is 36.8%.
Regarding `CC(C)(C)n1cc(-c2ccnc(NCCNS(=O)(=O)c3ccc(C(F)(F)F)cc3)c2)c(-c2ccccc2)n1`, the growth in the experiment with NCI-H23 lung was 83%; in the experiment on NCI-H226 lung it was 89.4%; in the experiment with NCI-H322M lung, 99.5%; with HOP-62 NSCLC it was 97.8%; with NCI-H460 lung, 93.8%; in the experiment with HOP-92 NSCLC it was 3.62% (active). For the same compound, the growth in the experiment on NCI-H522 lung was 85.9%; in the experiment on A549/ATCC NSCLC, 78.2%; in the experiment on 786-0 renal it was 80.5%; in the experiment with DU-145 prostate, 99.2%; with K-562 leukemia, 44.3%; with MALME-3M melanoma, 109%. Further, the growth in the experiment with MDA-MB-231 breast is 92.1%; in the experiment on RXF 393 renal, 87.8%; in the experiment with SF-268 CNS, 95.3%; in the experiment on SF-295 CNS it was 83.7%; in the experiment with SF-539 CNS, 82.2%; in the experiment on UACC-257 melanoma, 104%. For the same compound, the growth with M14 melanoma was 88.8%.
Take `COc1ccc(Nc2nccc(Nc3ccc4[nH]ncc4c3)n2)cc1`: the growth is 40.3% in the experiment with NCI-H23 lung; 28.1% with NCI-H226 lung; 63.2% in the experiment with NCI-H322M lung; 49% with HOP-62 NSCLC; 24.9% in the experiment on NCI-H460 lung; 19.1% in the experiment with NCI-H522 lung. The growth is 24% in the experiment with A549/ATCC NSCLC; 43.5% with 786-0 renal; 26.4% in the experiment on COLO 205 colon; 32% with DU-145 prostate; 4.96% (active) in the experiment with K-562 leukemia; 76.1% with MALME-3M melanoma. The growth in the experiment with MDA-MB-231 breast is 48.6%; in the experiment on RXF 393 renal, 31.8%; in the experiment with SF-268 CNS, 47%; with SF-295 CNS it was 47.7%; in the experiment with SF-539 CNS it was 68.8%; with UACC-257 melanoma, 46.2%. Further, the growth with M14 melanoma is 33%.
